# In all, about 69,000 compounds went through this assay and about 1,000 (1.4%) showed an effect of 50% or more. Many of the other results were omitted from the sample, so strong results are more common in it than they were.
# Test system: Leishmania donovani
# Experiment: Leishmania intramacrophage assay
# Format: functional, organism-based
# Design: scale not given: in the data most compounds retested in dose-response had high values
compound,measurement,setting,value
COCCC(=O)N1C[C@@H](c2ccc(F)c(F)c2)[C@@]2(CCCC(=O)N2)C1,Percent Effect,"30.3 µM, […]",28.03%
COC(=O)N1CCCC(C(=O)NCCc2c[nH]c3cc(C)ccc23)C1 (stereo unspecified),Percent Effect,"30.3 µM, […]",6.757%
Cc1ccc(C2CSCCN2C(=O)c2ccc(C(N)=O)cc2)o1 (stereo unspecified),Percent Effect,"30 µM, 30.03 µM",7.343%
Cc1nccnc1N1C[C@H](NC(=O)CNS(C)(=O)=O)[C@@H](C2CC2)C1,Percent Effect,"30.3 µM, […]",8.886%
Cn1nc(C(=O)N2CCOCC2)c2c1CN(CC1CCC1)C2,Percent Effect,"30.3 µM, […]",23.43%
Cn1nc(C(=O)N2CCCC2)c2c1CN(CC1CCOCC1)C2,Percent Effect,"30.3 µM, […]",-0.9877%
Cn1nc(C(=O)N2CCOCC2)c2c1CN(CC1CC1)C2.O=C(O)C(F)(F)F.O=C(O)C(F)(F)F,Percent Effect,"30.3 µM, […]",55.32%
CC(C)(C)C(=O)NCCC(=O)NC(C)(C)c1ccc2c(c1)OCO2,Percent Effect,"30.3 µM, […]",2.237%
O=C(N1CCCC1)N1CCc2onc(COc3cccnc3)c2C1.O=C(O)C(F)(F)F,Percent Effect,"30.3 µM, […]",0.9186%
c1cncc(OCc2noc3c2CN(Cc2ccoc2)CC3)c1,Percent Effect,"30 µM, 30.03 µM",10.86%
Cc1cnc(N2CCc3onc(COc4cccnc4)c3C2)nc1,Percent Effect,"30.3 µM, […]",77.52%
CNS(=O)(=O)Cc1ccc(CNC(=O)c2cccc(C)n2)cc1,Percent Effect,"30 µM, 30.03 µM",36.89%
Cc1cc2c(cc1NC(=O)NC(C)(C)C)OCO2,Percent Effect,"30.3 µM, […]",-22.07%
Cc1nnc(CN(CCc2ccccc2)C2CCN(C)CC2)s1,Percent Effect,"30.3 µM, […]",1.604%
NCCn1nc(C2CCN(Cc3ccccc3)C2)c2nccnc21 (stereo unspecified),Percent Effect,"30.3 µM, […]",5.976%
NCCn1nc(C2CCN(Cc3ccc(Cl)c(Cl)c3)C2)c2nccnc21 (stereo unspecified),Percent Effect,"30 µM, 30.03 µM",52.46%
NCCn1nc(C2CCN(Cc3ccccc3Cl)C2)c2nccnc21 (stereo unspecified),Percent Effect,"30.3 µM, […]",9.93%
Clc1cccc2c3c([nH]c12)CCN(Cc1cc2n(n1)CCCNC2)C3,Percent Effect,"30.3 µM, […]",94.36%
c1ccc2c3c([nH]c2c1)CN(Cc1cc2n(n1)CCNC2)CC3,Percent Effect,"30.3 µM, […]",19.37%
Clc1cccc2c3c([nH]c12)CCN(Cc1cc2n(n1)CCNC2)C3,Percent Effect,"30.3 µM, […]",28.65%
COc1ccc(C(C)N(C)Cc2c(C(C)C)[nH]c3ncccc23)cc1 (stereo unspecified),Percent Effect,"30.3 µM, […]",-22.28%
CCN1CCCC1CN(CCN(C)C)S(=O)(=O)c1ccccc1C#N (stereo unspecified),Percent Effect,"30.3 µM, […]",13.5%
O=C(OCC1CCCN(C(=O)c2ccccc2)C1)c1cscn1 (stereo unspecified),Percent Effect,"30.3 µM, […]",-48.09%
O=C(OCC1CCN(c2ccccc2)C1)c1cscn1 (stereo unspecified),Percent Effect,"30.3 µM, […]",51.5%
COCc1nc(C(=O)OCC2CCN(c3ccccc3)C2)cs1 (stereo unspecified),Percent Effect,"30.3 µM, […]",-78.1%
COc1cc(C(=O)N(Cc2ccc(F)cc2)C2CC2)cc2c1OCCO2,Percent Effect,"30 µM, 30.03 µM",14.84%
CCCNC(=O)N1CCc2ccc(S(=O)(=O)N3CCOCC3)cc2C1,Percent Effect,"30.3 µM, […]",11.75%
CC1=C(CCN2C[C@H](O)[C@@H](N3CCOCC3)C2)C(C)(C)CCC1,Percent Effect,"30.3 µM, […]",-12.68%
CC1=C(CCN2CC[C@@H](N3CCC(O)CC3)[C@H](O)C2)C(C)(C)CCC1,Percent Effect,"30.3 µM, […]",56.28%
CC1=C(CCN2CCCC(O)C2)C(C)(C)CCC1 (stereo unspecified),Percent Effect,"30.3 µM, […]",25.33%
Cc1ccc(N(Cc2ccco2)C(=O)CC2=NN(C)C(=O)C2)cc1,Percent Effect,"30.3 µM, […]",6.943%
COc1ccc(OCc2sc(C3(O)CCCNCC3)nc2C)cc1.Cl (stereo unspecified),Percent Effect,"30 µM, 30.03 µM",9.769%
Cc1nc(C2(O)CCCNCC2)sc1CCOc1ccccc1.Cl (stereo unspecified),Percent Effect,"30.3 µM, […]",4.476%
CCCN1CCCC(O)(c2nc(C)c(COc3ccccc3)s2)CC1 (stereo unspecified),Percent Effect,"30.3 µM, […]",-5.482%
COc1ccc(OCCc2sc(C3(O)CCCNCC3)nc2C)cc1.Cl (stereo unspecified),Percent Effect,"30 µM, 30.03 µM",10.27%
Cc1nc(C2(O)CCCNCC2)sc1CCOc1ccc(Cl)cc1.Cl (stereo unspecified),Percent Effect,"30 µM, 30.03 µM",92.94%
CC(=O)NCc1nc(CCOc2ccc(Cl)cc2)no1,Percent Effect,"30.3 µM, […]",7.139%
CCN1CCCC(O)(c2nc(C)c(CCOc3ccc(F)cc3)s2)CC1 (stereo unspecified),Percent Effect,"30.3 µM, […]",11.02%
CC(C)(C)c1ncc(C(=O)NCCNS(C)(=O)=O)s1,Percent Effect,30 µM,20.12%
CCOc1ccccc1C(CC(=O)Nc1ccc(C)cn1)NC(C)=O (stereo unspecified),Percent Effect,"30 µM, 30.03 µM",34.79%
COc1ccc2c(ccn2CCC(=O)Nc2n[nH]c(CC(C)C)n2)c1,Percent Effect,"30.3 µM, […]",-2.003%
COc1cccc(CCC(=O)N2CCCC(n3cc(C)cn3)C2)c1 (stereo unspecified),Percent Effect,"30 µM, 30.03 µM",9.343%
Cc1cc(C(=O)N2CCCC2c2noc(C)n2)[nH]n1 (stereo unspecified),Percent Effect,"30.3 µM, […]",-9.431%
Cc1nc(C)c(C(=O)N2CCC(O)(Cn3ccc4ccncc43)CC2)s1,Percent Effect,"30.3 µM, […]",-5.567%
O=C(Nc1cccc(CN2CCOC2=O)c1)N1CCCC1,Percent Effect,"30.3 µM, […]",-5.143%
Cc1noc(C)c1C(=O)N(C)Cc1nc(-c2ccccn2)no1,Percent Effect,"30 µM, 30.03 µM",21.79%
Cc1noc(C(C)C)c1C(=O)NCCN1CCCCCC1=O,Percent Effect,"30 µM, 30.03 µM",20.26%
O=C1CCC(C(=O)NCCOc2cccc(Cl)c2Cl)CN1 (stereo unspecified),Percent Effect,"30.3 µM, […]",18.68%
CN(C)[C@H]1CCCCN(C(=O)c2cccc(N3CCS(=O)(=O)CC3)c2)C1,Percent Effect,"30.3 µM, […]",-11.54%
CN(C)C1CCCN(C(=O)c2cccc(-c3ncc[nH]3)c2)CC1 (stereo unspecified),Percent Effect,"30.3 µM, […]",21.12%
CN(C)[C@H]1CCCCN(C(=O)c2cccc(-c3cccc(F)c3)c2)C1,Percent Effect,"30.3 µM, […]",60.02%

# Source: ChEMBL document CHEMBL3988442, “University of Dundee, Small-Polar-MMV Screening Library” (2021)
